Screening data deposited in PubChem by National Center for Advancing Translational Sciences (NCATS).
Compounds with a hit are over-represented: about 12% of the library has one in this group of screens.
FMDV inh: antivirals against foot and mouth disease virus. AID 1159524. FMDV antiviral cell-based qHTS. 1.2% of 410,000 active. Potency, µM (titrated, usually from 57.9 µM), for inactives: at the top dose activity change, negative = inhibition, hits mostly inhibitors; calls by dose curve; tested in HEK293T cells; note: read-out not given here; potency is the fitted concentration of half-maximal effect; % is set by controls: 0 for no effect and ±100 for the full control effect; nearly all actives have a fitted effect of over 45% in size
Shiga toxin inh: inhibitors of Shiga toxin in Vero cells; inhibition, % at 38.7 µM; 9.2% of 290,000 active; AID 2315; Vero cells, Shiga toxin protein synthesis inhibition reporter; in the data active = inhibition mostly above about 28%, no sharp cut-off; inactive = mostly below about 43%; note: 0% is about no effect
Sm TGR inh: inhibitors of Schistosoma mansoni thioredoxin glutathione reductase | Potency, µM (doses to about 114 µM), for the others: at the highest dose activity change, negative = inhibition, hits mostly inhibitors | AID 485364 | Q962Y6 | purified TGR, DTNB reduction, TNB absorbance 405 nm | 3% of 360,000 active; active = well fitted inhibition curve with a large enough effect; inconclusive = small, poorly fitted or top-dose-only effect; inactive = no such curve, though single readings can be large or run the other way; note: potency is the fitted concentration of half-maximal effect; % is set by controls: 0 for no effect and ±100 for the full control effect; nearly all actives have a fitted effect of over 60% in size
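First, TGR (20 nM dispensed) and NADPH were mixed with compound. Second, a 15 min room-temperature incubation followed. Third, further NADPH and then DTNB were added to start the reaction. Finally, TNB absorbance was monitored kinetically.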
Cycloheximide cs: affects cycloheximide protein synthesis inhibition readout, counter-screen; max response, %; 12% of 300,000 active; cell reporter, cycloheximide protein synthesis inhibition counterscreen; in the data active = max response mostly above about 13%, no sharp cut-off; inactive = mostly below about 14%; note: read at 38.3 µM for the half of the compounds with a filed dose; 0% is about no effect
Numbers without * were called inactive; ? = inconclusive; . = no result shown; [ ] = dose if it differs, or a comment.

SMILES | FMDV inh | Shiga toxin inh | Sm TGR inh | Cycloheximide cs
Cc1sc2nc(CSc3nc4ccccc4s3)[nH]c(=O)c2c1C | . | 80 | 0% | 21*
Nc1ccc(C23CC4CC(CC(O)(C4)C2)C3)cc1 | -19% | 24 | 0% | 28*
COc1cc(/C=N/NC(=O)Nc2ccccc2)ccc1OC(C)=O | 30% | 53* | 0% | 39*
O=C(NCc1ccccc1Cl)c1ccc2c(O)c(S(=O)(=O)c3ccccc3)c(=O)[nH]c2c1 | -7% | . | -2% | .
O=C(O)c1ccccc1C(=O)c1ccc(N2CCCC2)c([N+](=O)[O-])c1 | 49% | 1 | -1% | -2
N#CCCn1c(SCC(=O)NCc2ccco2)nc2ccccc21 | -15% | -1 | 40µM* | -5
CC(=O)c1ccccc1-c1ccc2c(c1)CC(CNC(=O)C[C@@H]1C[C@@H](C)NC(=S)N1)O2 (stereo not given in full) | -9% | . | . | .
Cc1ccc(S(=O)(=O)N2CCCC2)cc1[N+](=O)[O-] | -11% | -10 | 5% | 1
O=C(Cn1cc(SCc2ccc(F)cc2)c2ccccc21)N1CCOCC1 | 51% | 16* | -9% | 36*
O=C(Nc1ccc(N2CCN(C(=O)c3ccco3)CC2)cc1)c1ccco1 | 24% | 43 | 2%[57.1 µM] | 12*
NC(=O)c1cnn(-c2cc(Oc3ccccc3)ncn2)c1N | 24% | 59 | -2% | 47*
CC(=C1C(=O)c2ccccc2C1=O)N1CCC(C(N)=O)(N2CCCCC2)CC1 | -10% | -1 | 32µM* | -2
O=C(O)c1cnn(-c2nc(-c3ccc(F)cc3)cs2)c1C(F)(F)F | 31% | 73* | 10% | 15
COc1ccc(NC(=O)Cn2ccn(-c3ccc(C)c(C)c3)c(=O)c2=O)cc1Cl | 8% | . | 1% | .
C=CCc1c(C)nc2cc(-c3ccc(C)cc3)[nH]n2c1=O | 1% | 72* | 9% | 54*
COc1ccc(NC(=O)CN(C)S(=O)(=O)c2ccc3nc(C)sc3c2)cc1 | -13% | . | 9% | .
CSc1ccc(C2c3c(-c4ccccc4O)n[nH]c3C(=O)N2Cc2ccncc2)cc1 (stereo not given) | -5% | . | -5% | .
C/C(=N\Nc1nnc2c3ccccc3n(C)c2n1)c1ccc(C)o1 | 16% | 29 | -11% | 13
CN(Cc1ccco1)C(=O)Cn1cc(S(=O)(=O)N2CCCC2)c(S(=O)(=O)N2CCCC2)c1 | 2% | -3 | 35µM* | -1
CCOc1ccc(-c2nnc(NC(=O)Cc3ccc(OC)cc3)o2)cc1 | 11% | 26 | -11% | 25
Oc1cc2c(cc1C(c1ccc(Br)cc1)N1CCCC1)OCO2 (stereo not given) | ? | -2 | 0.71µM* | 1
Cc1cc(C)c2c(c1)SC1=NC(c3ccccc3)(C(F)(F)F)NC(=O)N12 (stereo not given) | 67% | 36 | 4% | 24*
Nn1cc(Br)c(=O)[nH]c1=O | 11% | . | . | .
Fc1ccc(Nc2ncnc3ccccc23)cc1 | 23% | . | 1% | 22*
CCCC(=O)N1c2nc(C(C)C)nn2C2(CCCCC2)[C@@H]2CCCC[C@@H]21 | -6% | . | -4% | .
SMILES | FMDV inh | Shiga toxin inh | Sm TGR inh | Cycloheximide cs
COc1cc(/C=C2/C(=O)N(c3ccc(C)c(C)c3)N=C2C)cc([N+](=O)[O-])c1O | -5% | . | -2% | 2
O=C(CSc1nncs1)Nc1ccc2c(c1)OCCO2 | 29% | 58* | -2% | 59*
CCOC(=O)Cn1nnnc1C(CC)N(Cc1cccs1)Cc1cc2ccc(OC)cc2[nH]c1=O (stereo not given) | -16% | -19 | -4% | 8.5*
Cc1c(CCCl)c(Cl)n2c(nc3ccccc32)c1C#N | 3.5µM* | . | . | .
Cc1ccc(CN2CCNC(=O)C2CC(=O)NCC(F)(F)F)o1 (stereo not given) | 26% | -5 | 40µM* | 3
CN(C)c1cc2c(cc1NC(=O)c1ccc(F)cc1)n(C)c(=O)n2C | -17% | . | -19% | .
CCCCN(CCCC)CC(O)Cn1cc(/C=C/C(=O)c2ccccc2)c2ccccc21 (stereo not given) | -15% | . | 6% | .
CC(C)C(=O)O/N=C(\N)c1ccccn1 | 30% | 22 | -2% | 8
CC1(C)CC(=O)c2cc(-c3nc(-c4ccc(Cl)cc4)cs3)c(=O)n(-c3ccc(F)cc3)c2C1 | 1% | . | 1% | .
COc1cc2c(C#N)c(N3CCN(c4ccccc4OC)CC3)nc(N)c2c(N)n1 | 40µM* | 17 | -6% | 25
Cc1cccc(-c2nc(CCNC(=O)c3ccccc3Br)cs2)c1 | -13% | . | 5% | .
C/C(CC(=O)Nc1ccc(N(C)C)cc1)=N\NC(=O)c1cnccn1 | 9% | 63* | 35µM* | 23*
